Among the data in PubChem BioAssay AID1347165 (National Center for Advancing Translational Sciences (NCATS), 2019) are Potency values, retold here.

Out of some 220,000 compounds screened, about 5,700 (2.6%) were called active. Roughly 18% stayed inconclusive and do not appear here. Calls come from the whole dose curve; as a rule, active = well fitted inhibition curve with a large enough effect; inconclusive = small, poorly fitted or top-dose-only effect; inactive = no such curve, though single readings can be large or run the other way. The entries come from a sample that favours actives as a whole. A call without a number means that no potency is given here.
Potency is the fitted concentration of half-maximal effect.

The target in this test is Lysine-specific demethylase 5B (Homo sapiens) (UniProt Q9UGL1). The test is described as follows: Primary screen for KDM5B Histone Demethylases FDH-coupled qHTS. Note: nearly all actives have a fitted effect of over 70% in size. Particulars: FDH-coupled NADH fluorescence (FDH is formaldehyde dehydrogenase); series mostly up to 57.7 µM. An outline of the steps: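 Here, H3K4me3 peptide (12.5 µM in substrate mix) is demethylated by KDM5BΔAP, 200 nM final, after 10 min compound exposure. Formaldehyde product is coupled through FDH (0.25 U/mL in mix) to NADH fluorescence; 30-min ΔRFU feeds dose-response curves.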
Lysine-specific demethylase 5B (Homo sapiens), sequence (Q9UGL1 whole entry, looked up): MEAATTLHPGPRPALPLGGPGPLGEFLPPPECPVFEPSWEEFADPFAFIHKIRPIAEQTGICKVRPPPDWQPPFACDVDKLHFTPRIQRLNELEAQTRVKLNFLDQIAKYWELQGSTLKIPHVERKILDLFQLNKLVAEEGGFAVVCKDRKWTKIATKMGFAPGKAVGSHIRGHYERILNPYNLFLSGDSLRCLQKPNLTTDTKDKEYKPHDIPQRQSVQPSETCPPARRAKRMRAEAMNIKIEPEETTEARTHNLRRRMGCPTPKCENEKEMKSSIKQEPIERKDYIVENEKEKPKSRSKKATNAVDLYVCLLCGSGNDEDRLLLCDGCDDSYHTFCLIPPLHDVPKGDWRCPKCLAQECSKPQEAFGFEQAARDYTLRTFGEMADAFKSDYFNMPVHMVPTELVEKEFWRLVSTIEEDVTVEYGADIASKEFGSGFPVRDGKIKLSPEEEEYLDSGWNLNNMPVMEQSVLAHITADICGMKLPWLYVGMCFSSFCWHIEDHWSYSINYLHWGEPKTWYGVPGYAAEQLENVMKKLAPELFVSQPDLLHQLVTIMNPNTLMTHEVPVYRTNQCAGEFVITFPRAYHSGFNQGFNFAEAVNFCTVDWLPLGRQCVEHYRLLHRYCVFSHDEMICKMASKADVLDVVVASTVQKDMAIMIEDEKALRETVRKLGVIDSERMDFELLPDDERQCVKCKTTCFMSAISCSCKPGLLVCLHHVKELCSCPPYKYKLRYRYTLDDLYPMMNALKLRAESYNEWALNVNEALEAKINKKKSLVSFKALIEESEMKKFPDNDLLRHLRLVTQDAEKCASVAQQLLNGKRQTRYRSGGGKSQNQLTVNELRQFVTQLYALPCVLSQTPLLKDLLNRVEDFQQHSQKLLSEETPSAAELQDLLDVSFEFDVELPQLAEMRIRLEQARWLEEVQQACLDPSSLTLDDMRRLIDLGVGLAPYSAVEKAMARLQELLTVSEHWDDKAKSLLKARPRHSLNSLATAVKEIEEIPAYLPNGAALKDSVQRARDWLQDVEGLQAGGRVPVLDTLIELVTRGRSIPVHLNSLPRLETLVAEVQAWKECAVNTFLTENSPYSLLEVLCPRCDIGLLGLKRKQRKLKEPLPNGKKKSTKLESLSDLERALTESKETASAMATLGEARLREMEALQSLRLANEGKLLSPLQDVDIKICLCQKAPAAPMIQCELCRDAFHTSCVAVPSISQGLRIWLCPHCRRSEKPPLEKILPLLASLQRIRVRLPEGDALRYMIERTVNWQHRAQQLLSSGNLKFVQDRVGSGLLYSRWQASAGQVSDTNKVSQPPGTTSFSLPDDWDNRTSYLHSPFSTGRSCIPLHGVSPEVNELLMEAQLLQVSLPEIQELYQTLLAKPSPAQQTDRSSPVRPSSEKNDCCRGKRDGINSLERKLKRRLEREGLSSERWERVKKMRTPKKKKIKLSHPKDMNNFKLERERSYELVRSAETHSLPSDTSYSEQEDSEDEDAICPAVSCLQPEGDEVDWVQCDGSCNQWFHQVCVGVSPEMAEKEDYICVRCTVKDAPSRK
A general note: In qHTS, concentration-response curves come from the screen itself.
Take `COc1ccc(CCC(=O)N2C[C@@H](Oc3ccccc3)C[C@H]2C(=O)N2CCOCC2)cc1`: the Potency result is “inactive”.

On to `CN(C)c1ncccc1CNC(=O)Cc1ccccc1F`, for which the Potency result is “inactive”.

Regarding `O=C(c1ccco1)N1CCC(C(=O)N2CCN(C(=O)C3CC3)CC2)CC1`, the Potency result is “inactive”.

On to `Cc1[nH]c2ccccc2c1C(=O)C(C)Sc1nnc(C2CC2)o1` (stereo unspecified), for which the Potency result was “inactive”.

As to `O=C(Nc1cccn2nc(C3CCC3)nc12)c1cccc(F)c1`, the Potency entry was “inactive”.

Regarding `O=[N+]([O-])c1cccc2nc(/C=C/c3ccc(C(F)(F)F)cc3)ccc12`, the Potency entry is “inactive”.

As for `CC1C(=O)Nc2ccccc2N1C(=O)c1ccc(F)cc1F` (stereo unspecified), the Potency result was “inactive”.

Turning to `CC(C)NC(=O)N1Cc2[nH]cnc2C[C@H]1c1nc(-c2ccc(Cl)cc2)no1`, the Potency was 31.6 µM (active).

For `CC(C)C(=O)N1CC(=O)Nc2ccc(F)cc2C1c1ccc(F)cc1` (stereo unspecified), the Potency entry is “inactive”.

As to `CCCn1nc(C(=O)NCc2ccc(OC)cc2)c2ccccc2c1=O`, the Potency entry was “inactive”.

Regarding `CCCc1noc(CSc2nc(-c3ccco3)nc3ccccc23)n1`, the Potency result was “inactive”.

As for `COc1ccc(S(=O)(=O)N2CCCC(C(=O)NCCCn3ccnc3)C2)cc1OC` (stereo unspecified), the Potency result is “inactive”.

Consider `COC(=O)c1ccc(/C=C2\CCc3c(C)cc(C)cc3C2=O)cc1`, for which the Potency result was “inactive”.

With `O=C(CCc1ncc(-c2ccc(F)cc2)o1)NC1CCN(Cc2ccccc2)C1` (stereo unspecified), the Potency entry is “inactive”.

For `CNC(=O)c1cccc(-c2cnc3[nH]cc(CC(=O)NCc4cccc(F)c4)c3c2)c1`, the Potency entry is “inactive”.

As for `O=C(Cc1ccc(Cl)cc1)NCc1nnc2ccc(-c3ccc(F)cc3)nn12`, the Potency is 25.1 µM (active).

With `O=C(Nc1ccccc1C(F)(F)F)N1CCC(N2CCN(Cc3ccccn3)C(=O)C2=O)CC1`, the Potency entry is “inactive”.

With `Cn1c(=O)[nH]c(=O)c2c1nc(N1CCNCC1)n2CC(N)=O`, the Potency result is “inactive”.

As for `COc1nccnc1NC1CCN(C(=O)CCc2ccccc2)CC1`, the Potency is 25.1 µM (active).

Regarding `CC1(c2cccnc2)N(CCOc2ccccc2)C(=O)OC12CCN(C(=O)c1cccc(Cl)c1)CC2` (stereo unspecified), the Potency entry is “inactive”.

With `Cc1[nH]c(=O)[nH]c(=O)c1CCC(=O)Nc1nc(C(C)C)cs1`, the Potency result was “inactive”.

Consider `CC(C)(C)c1cc(NC(=O)Nc2cc(Cl)cc(Cl)c2)no1`, for which the Potency entry was “inactive”.

For the compound `CCCNc1ccc2nnc(C)n2n1`, the Potency result is “inactive”.

Regarding `O=C(c1cc(-c2ccc(O)cc2)on1)N1CCOCC1`, the Potency result is “inactive”.

Take `COc1cc(F)ccc1-c1ccnc2nc(C(C)C)nn12`: the Potency was 28.2 µM (active).

`CCN(CC)c1nc2ccccc2nc1C(=O)Nc1ccc(C)cc1C`: the Potency result was “inactive”.

Regarding `COc1ccc(-c2ncc3c(n2)OCCN(Cc2ccccc2)C3=O)cn1`, the Potency was 28.2 µM (active).

`O=C(NCCn1c(-c2ccccc2)nc2ccccc21)NCc1ccccc1`: the Potency result is “inactive”.

With `COc1ccc(C(=O)Nc2cccc(-c3nnc4n3CCCC4)c2)cc1`, the Potency entry is “inactive”.

As to `CCOc1ccc(CC(=O)NC2CCN(c3cc(-c4ccc(F)cc4)[nH]n3)CC2)cc1OCC`, the Potency result is “inactive”.

With `CC(O)CNC(=O)c1ccc(-c2ncc3cnc(C4=CCOCC4)cn23)cc1` (stereo unspecified), the Potency is 35.5 µM (active).

Take `Cc1cc(C(=O)N2CCC3(CC2)CC(C(=O)N2CCOCC2)N(C)C3)nn1C` (stereo unspecified): the Potency result is “inactive”.

For the compound `O=C(Nc1cccnc1)c1ccc2c(c1)OCCN(c1ccccc1)C2`, the Potency entry was “inactive”.

Turning to `COc1ccc(NC(=O)CSCc2ccc(F)cc2Cl)cc1`, the Potency entry is “inactive”.

Consider `O=C(CCc1ncc(-c2ccccc2)o1)Nc1nc2ccccc2s1`, for which the Potency result is “inactive”.

Regarding `CN1CCC2(C1)CN(CC1CCOCC1)c1ccc(C(=O)NCCCn3ccnc3)cc12` (stereo unspecified), the Potency is 39.8 µM (active).

Turning to `COc1cccc(-c2nc(N3CCOCC3)cc3c2CN(CC2CC2)C3=O)c1`, the Potency is 39.8 µM (active).

Take `O=C1NCc2ccccc2CC12CCCN(Cc1ccc(F)c(Cl)c1)C2` (stereo unspecified): the Potency entry is “inactive”.

On to `CCN(C(=O)Cc1coc2ccc(C)cc12)c1ccccc1`, for which the Potency result is “inactive”.

As to `CC(=O)Nc1ccc(SCC(=O)N(Cc2nc3ccccc3c(=O)[nH]2)CC2CCCO2)cc1` (stereo unspecified), the Potency entry is “inactive”.

On to `O=C(NC1CCCCC1)c1ccc(Cn2c(SCc3ccccc3)nc3cccnc32)cc1`, for which the Potency result is “inactive”.

On to `O=C(CSc1ncccn1)c1ccc(F)cc1`, for which the Potency result was “inactive”.

Regarding `CCOc1ccc(-c2nc(S(=O)(=O)c3ccc(F)cc3)c(NC)o2)cc1`, the Potency entry was “inactive”.

As for `Cc1ccc(OCc2nc3ccc(F)cc3[nH]2)cc1`, the Potency entry was “inactive”.

As to `COC(=O)COc1cccn2c(=O)c(-c3cc(C)n(-c4ccc(C)cc4C)n3)c(C)nc12`, the Potency was 28.2 µM (active).

In the case of `Oc1ccccc1CN1C[C@H](O)C[C@H]1c1nc(Cc2ccc(F)cc2Cl)no1`, the Potency result is “inactive”.

Consider `COc1cccc(CN2Cc3nc(Nc4cccc(F)c4)ccc3OCC2=O)c1`, for which the Potency is 28.2 µM (active).

In the case of `CCCCN(CCCC)c1cccc(-c2cccc(N(CCCC)CCCC)c2)c1`, the Potency entry was “inactive”.

With `N#CC1CCN(C(=O)c2nc(-c3ccc(Cl)cc3)c3ccccn23)CC1`, the Potency is 25.1 µM (active).

As for `COCCNc1nc2c(c(=O)n(C)c(=O)n2C)n1CCc1ccccc1`, the Potency entry is “inactive”.

On to `O=c1[nH]c(-c2ccncc2)nc2c1CCN(S(=O)(=O)N1CCCC1)C2`, for which the Potency result was “inactive”.

Consider `Cc1ccc2c(c1)-c1c(cnn1CC(=O)N(C)c1ccccc1Cl)CO2`, for which the Potency result is “inactive”.

`Cc1ccc2c(C)cc(SCC(=O)NC3CC3)nc2c1`: the Potency result was “inactive”.

Regarding `COc1ccc(OC)c(NC(=O)Cn2ccc3ccc(Cl)cc32)c1`, the Potency entry is “inactive”.

For `NC(=O)c1ccc(NC(=O)CCc2ncc(-c3ccc(F)cc3)o2)cc1`, the Potency result was “inactive”.

For the compound `CCOC(=O)C1CCN(C(=O)c2cccc(S(=O)(=O)N(CC)c3ccccc3)c2)CC1`, the Potency result was “inactive”.

On to `C=CCOC/C=C/C#CCN(CC=C)Cc1ccc(OC)cc1OC`, for which the Potency result is “inactive”.

With `O=C(NCc1ccc(Cl)nc1)c1ccn2cncc2c1`, the Potency result was “inactive”.

For the compound `c1coc(-c2nc(-c3cccs3)no2)c1`, the Potency entry is “inactive”.

Regarding `C=CCNC(=O)c1ccc2ccnn2c1`, the Potency was 31.6 µM (active).

Take `COc1ccc2[nH]c(C(=O)N[C@@H]3CN(S(C)(=O)=O)C[C@H]3CN(C)C)cc2c1`: the Potency is 28.2 µM (active).

For the compound `Cc1ccc(C(=O)NC2CCN(C(=O)Nc3ccc(F)cc3)CC2)cc1`, the Potency result was “inactive”.

Regarding `Cc1cc(N2CCC(NC(=O)c3ccc(N(C)C)cc3)C2=O)ccc1F` (stereo unspecified), the Potency result is “inactive”.

Take `COC(=O)CN(CC(=O)NC(N)=O)Cc1ccccc1`: the Potency result is “inactive”.

Take `CC(C)Oc1ccc(/C(O)=C2\C(=O)C(=O)N(c3nccs3)C2c2cccc(Br)c2)cc1` (stereo unspecified): the Potency entry is “inactive”.

`CCOc1ccccc1NC(=O)c1cnc2ccccc2n1`: the Potency result is “inactive”.
